Assay outcomes as filed in PubChem.
Hits are enriched below; roughly 3.1% of the tested compounds scored in any of these assays.
Calb FLC – C. albicans growth modulation with fluconazole; C. albicans CaCi-2 (fluconazole-resistant clinical isolate) + fluconazole, Alamar Blue growth, 48 h; growth inhibition, % (no concentration beside the values); hit rate 0.57% among 300,000; AID 1979;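 active means growth inhibition above about 58% in most replicates, limit read from the data, passing the limit was not always enough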;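 further: all wells also contain fluconazole at 8 µg/ml as a sub-toxic cotreatment; 0% = median of DMSO wells and 100% = median of geldanamycin control wells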
NadD block – blocks S. aureus nicotinate mononucleotide adenylyltransferase; purified NadD enzyme, colorimetric absorbance read-out; inhibition, % at 20 µM; hit rate 0.78% among 360,000; AID 602399; in the data active means inhibition above about 26%
FAS-TE inh – FAS thioesterase (human) inhibition; P49327; recombinant FAS-TE, OMFH fluorogenic substrate, fluorescence endpoint; inhibition, % at 15 µM; hit rate 0.67% among 360,000; AID 602261;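 active means compounds whose normalised, plate-corrected inhibition of enzyme fluorescence in the single-dose primary screen is 50% or more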;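 further: 0% = DMSO with enzyme and 100% = substrate without enzyme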
Mot1-301 SUMO – blocks SUMOylation pathway, rescuing yeast Mot1-301 growth; hit rate 1% among 320,000; S. cerevisiae Mot1-301 growth rescue, ATP luminescence, 38.5C; percent above DMSO median, 100 means doubled; growth rescue, % at 18.8 µM;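 active means every valid replicate shows activation above 250% relative to neutral control wells; inactive means the rest, any valid replicate at or below 250%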;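 further: OY570 slx delta 5 strain wells were the positive control but not used for scaling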
ATG4B inh – blocks human ATG4B protease cleavage of LC3 substrate. ATG4B cleavage of LC3-PLA2, NBD-HPC fluorescence, 1 h. Q9Y4P1. inhibition, % at 8.33 µM. AID 504462. hit rate 0.51% among 340,000; in the data active means inhibition above about 40%
Target sequence (Q9Y4P1 whole entry, looked up): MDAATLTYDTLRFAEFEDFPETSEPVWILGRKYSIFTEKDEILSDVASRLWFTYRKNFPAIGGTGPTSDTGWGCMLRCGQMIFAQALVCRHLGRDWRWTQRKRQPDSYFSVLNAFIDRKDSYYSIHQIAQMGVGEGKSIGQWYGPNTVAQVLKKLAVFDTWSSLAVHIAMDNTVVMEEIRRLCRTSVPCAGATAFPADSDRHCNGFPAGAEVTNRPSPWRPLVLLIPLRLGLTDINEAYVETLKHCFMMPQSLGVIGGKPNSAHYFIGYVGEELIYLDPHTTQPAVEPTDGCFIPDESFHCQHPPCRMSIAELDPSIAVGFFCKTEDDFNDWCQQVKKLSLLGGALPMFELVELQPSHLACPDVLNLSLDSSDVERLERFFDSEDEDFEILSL
Yeast Mot1 SUMO – SUMO pathway inhibitors in yeast Mot1-301 growth. shares compounds with Mot1-301 SUMO. S. cerevisiae Mot1-301 galactose growth, ATP luminescence, 24 h; -100 = growth of slx-deleted rescue strain. growth activity, percent, % at 42 µM. 2,300 tested, under 10 active. AID 493004;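 active means Signal drops as the depositor expects, and the fitted half-maximal dose is no more than ten times the top valid tested dose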;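 further: more negative values mean stronger growth rescue toward the control strain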
Starred values were filed as active, the others as inactive; ? = inconclusive; . = not tested or not shown; + = active, no number.

SMILES	Calb FLC	NadD block	FAS-TE inh	Mot1-301 SUMO	ATG4B inh	Yeast Mot1 SUMO
CCCn1c(N)c(C(=O)CSc2nnc(-c3cccs3)n2C2CC2)c(=O)[nH]c1=O	.	-1	-7	.	-21	.
COc1ccc(C(=O)N/C(=C\c2cn(C)c3ccccc23)C(=O)OCCN(C)C)cc1	-8	-8	-6	507*	-6	0
CC(C)C(=O)NCCSc1c[nH]c2ccccc12	3	-3	-10	598*	-5	0
N#CCCN(C(=O)COC(=O)c1ccc(S(=O)(=O)Nc2ccccc2)cc1)c1ccccc1	7	-5	3	+	-9	0
COc1ccc(Cl)cc1C(=O)NNC(=O)c1csc(N2CCOCC2)n1	-8	-3	-8	161	-12	.
COc1ccc(C(=O)N2CCN(c3ccc(NC(=O)c4cccnc4)cc3)CC2)cc1	10	8	-3	458*	9	0
CC(=O)c1ccc2noc(-c3ccc(F)cc3)c2c1	1	-1	0	+	-13	-1
O=c1cc(C(F)(F)F)c2sc(N3CCCCC3)nc2[nH]1	14	-4	-2	429*	-9	0
Clc1ccc2nc(COc3ccccc3)[nH]c2c1	0	-15	3	80	-2	.
CC(=O)Nc1cccc(OCC(O)Cn2c(C)nc3ccccc32)c1 (configuration not stated)	0	1	-10	655*	-5	0
COC(=O)N1C(=O)[C@@](Cc2ccccc2)(c2ccccc2)N1C(=O)OC	-3	0	11	-3	-21	.
O=C(CSc1ncnc2sc3c(c12)CCCCC3)NCc1ccco1	-3	-2	5	-2	-1	.
O=C(NC1CCCCC1)c1ccc2snnc2c1	3	-1	-1	529*	4	0
O=C(CSc1nc(=O)n2ccccc2n1)N1CCN(c2ccccc2)CC1	-13	-1	1	559*	-1	1
COC(=O)CN1C(=O)c2cccc3cccc1c23	0	-1	-6	798*	5	-1
O=C(COC(=O)c1cc(=O)[nH]c2ccccc12)NCCc1ccccc1	.	1	-2	2	-10	.
Cc1cccc(NC(=S)NCc2ccco2)c1C	-2	-6	-5	619*	9	0
CN1CCN(C(c2ccc(F)cc2)c2ccc3cccnc3c2O)CC1 (configuration not stated)	.	0	-8	.	0	.
N#CCC(=O)Nc1ccc(C(=O)OCC(=O)NC2CCCCCC2)cc1	.	8	-4	.	-10	.
O=C(N/N=C/c1cc(Cl)cc([N+](=O)[O-])c1O)C1CC1	-2	0	4	-17	3	.
N=c1ncn(CC(O)CO)c2nc(N3CCOCC3)[nH]c12 (configuration not stated)	-6	-5	-7	457*	-2	0
CC1(c2nnnn2-c2ccc3c(c2)OCCO3)CCC(=O)N1C1CCN(Cc2ccccc2)CC1 (configuration not stated)	.	1	-12	.	.	.
COc1cccc(C(=O)Nc2nnc(-c3ccc(F)cc3)o2)c1	83*	6	-5	-2	-12	.
CCNC(=O)COC(=O)c1sccc1C	-23	1	-1	2	-1	.
CCN1C[C@@H]2[C@@H]3C(=O)N(C)C(=O)[C@@H]3[C@](C)(C1=O)N2C(=O)c1ccc(Cl)c(Cl)c1	.	0	-11	.	0	.
SMILES	Calb FLC	NadD block	FAS-TE inh	Mot1-301 SUMO	ATG4B inh	Yeast Mot1 SUMO
Cc1[nH]n(-c2ccccc2)c(=O)c1N=Nc1c(Cl)cccc1Cl	-1	4	3	2	4	.
COc1ccccc1N(CC(=O)NCc1ccccc1C)S(=O)(=O)c1ccc(C)cc1	13	-10	18	3	22	.
C/C(=N/OCO/N=C(\C)c1ccccc1)c1ccccc1	9	-4	19	640*	10	0
COc1ccc(N(CC(=O)NCc2ccc(C)cc2)S(=O)(=O)c2c(C)noc2C)cc1	-1	-10	0	3	9	.
COC(=O)c1cccc(NC(=S)Nc2ccccc2Cl)c1	0	-1	-2	-2	0	.
Cc1cccc(N(CC(=O)NC2CCCC2)C(=O)c2nsc(Cl)c2Cl)c1C	5	-8	9	182	15	.
C=CCNC(=O)c1onc(CSc2cccc(C)c2)c1C(=O)O	-2	-6	-3	775*	-2	1
Cn1nc(C(C)(C)C)c([N+](=O)[O-])c1C(=O)Nc1ccccc1	?	-1	-13	586*	-3	0
CCCCCCCCNS(=O)(=O)CCNC1CC1	.	0	-2	.	.	.
COc1ccc(N2C(=O)CC(NCc3cccs3)C2=O)cc1 (configuration not stated)	1	-4	-3	359*	-6	1
Cc1c(O)ccc(C(=O)CN2C(=O)c3ccccc3C2=O)c1O	14	-2	-1	876*	-4	2
COc1ccc(S(=O)(=O)N(C)C[C@H]2Oc3ncc(Br)cc3C(=O)N([C@@H](C)CO)C[C@@H]2C)cc1	.	-5	-2	.	.	.
O=C(c1cnn2c(C(F)(F)F)cc(-c3ccco3)nc12)N1CCCc2ccccc21	-16	0	0	908*	4	0
CCCCc1nnc(NC(=O)CSc2nc(O)c(-c3ccccc3)c(=O)[nH]2)s1	1	3	-2	631*	-1	1
CC(C)(C)c1ccc(C(=O)COC(=O)CN2C(=O)NC3(CCCC3)C2=O)cc1	1	-6	9	522*	-2	0
COc1ccccc1CNC(=O)C(C)Sc1ccc(C)cc1 (configuration not stated)	-4	4	0	416*	5	0
COc1ccc2c(c1)OC[C@H]1[C@H]2N2C(=O)c3cc(C)ccc3NC(=O)[C@@]2(C)[C@H]1c1ccccc1	.	6	76*	+	-5	0
Cc1cccc(/C=N/n2c(-c3cc(-c4ccccc4)n[nH]3)n[nH]c2=S)c1	20	14	3	-3	-9	.
Oc1cccc2ccc(/C=C/c3ccccc3Br)nc12	?	2	15	528*	1	0
CSc1ccccc1NC(=O)CN(C)C(=O)C1CC(=O)N(C(C)c2ccccc2)C1 (configuration not stated)	.	9	-2	-7	-3	.
CCN(C(=O)COC(=O)c1ccc(SC)cc1OC)C1CCS(=O)(=O)C1 (configuration not stated)	.	0	-10	26	-7	.
Cc1ccc(NC(=O)c2ccccc2)cc1	-10	-2	-6	11	-12	.
